The full ranking holds about 110,000 compounds; the median of “z-score” is about -0.1, and the highest 2% start at about 2. The full list was thinned out, with the highest values kept by preference. Calls of active or inactive are those of the source.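 The calls were made as follows: active = z-score in the third read window above 3 or below -3; inactive = the rest.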
What follows are compounds tested against Metabotropic glutamate receptor 8 (Rattus norvegicus) (UniProt P70579) (assay: mGluR8 Gi/Go-coupled signaling modulation – cell-based, rat, thallium flux, HTS, primary screen (AID 488969)). Details: HEK293 rat mGluR8, GIRK (G protein-gated inwardly rectifying potassium channel) thallium flux, FluoZin2; at 10 µM; stronger effect = higher value; submaximal glutamate (EC20) added with thallium.
Metabotropic glutamate receptor 8 (Rattus norvegicus), sequence (P70579 whole entry, looked up): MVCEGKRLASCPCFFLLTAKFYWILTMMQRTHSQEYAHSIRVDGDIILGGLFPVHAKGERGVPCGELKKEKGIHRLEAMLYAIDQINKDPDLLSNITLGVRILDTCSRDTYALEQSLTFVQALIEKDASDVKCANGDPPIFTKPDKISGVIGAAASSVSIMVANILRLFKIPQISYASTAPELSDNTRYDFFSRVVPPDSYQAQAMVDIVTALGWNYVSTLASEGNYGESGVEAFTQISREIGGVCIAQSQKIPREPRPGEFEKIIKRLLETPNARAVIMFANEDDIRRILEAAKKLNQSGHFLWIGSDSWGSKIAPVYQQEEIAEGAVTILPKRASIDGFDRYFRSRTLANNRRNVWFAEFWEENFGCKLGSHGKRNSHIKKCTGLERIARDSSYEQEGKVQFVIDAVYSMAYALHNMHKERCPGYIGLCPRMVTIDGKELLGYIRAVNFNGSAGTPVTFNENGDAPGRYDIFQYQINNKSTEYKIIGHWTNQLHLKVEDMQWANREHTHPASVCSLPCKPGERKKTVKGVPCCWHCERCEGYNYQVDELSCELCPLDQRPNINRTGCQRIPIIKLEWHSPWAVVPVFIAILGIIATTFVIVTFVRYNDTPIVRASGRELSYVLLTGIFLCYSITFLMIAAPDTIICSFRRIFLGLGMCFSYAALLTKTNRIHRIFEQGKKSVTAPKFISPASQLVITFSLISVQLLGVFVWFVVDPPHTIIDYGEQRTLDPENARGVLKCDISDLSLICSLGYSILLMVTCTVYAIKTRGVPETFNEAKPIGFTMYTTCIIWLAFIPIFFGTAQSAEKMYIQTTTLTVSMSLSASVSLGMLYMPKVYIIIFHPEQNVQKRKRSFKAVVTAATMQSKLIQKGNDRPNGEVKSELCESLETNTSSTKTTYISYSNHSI

In order of falling z-score:
1. c1ccc(CN2C3=NCCCN3c3ccccc32)cc1  2.93
2. O=C(CSC1=Nc2ccccc2C2=NC(c3ccccc3)C(=O)N12)NCC1CCCO1 (configuration not stated)  2.65
3. O=C(Nc1ccc(N2CCOCC2)cc1)C1CCCN(S(=O)(=O)c2cccc(C(F)(F)F)c2)C1 (configuration not stated)  2.63
4. CC(C)(C)C1CCC2(CC1)C(Nc1cccc(C(F)(F)F)c1)=NC(=S)N2CC#N (configuration not stated)  2.58
5. N#CCN1C(=S)N=C(Nc2cccc(Cl)c2)C12CCCCC2  2.57
6. C/C(=N\NC(N)=S)C12CC3CC(CC(C3)C1)C2  2.47
7. C=CCN1C(=Nc2cccnc2)SCC1(O)c1ccc(C)cc1 (configuration not stated)  2.38
8. COc1cc(NC(=O)c2ccc(C)cc2)c(OC)cc1NC(=O)CN1CCCCC1  2.37
9. CC1CCC2(CC1)C(Nc1cccc(Cl)c1)=NC(=S)N2CC#N (configuration not stated)  2.23
10. CCSc1nnc(NC(=O)C(C)Sc2nc3ccccc3[nH]2)s1 (configuration not stated)  1.73
11. C/C=C/Cn1c(Br)nc2c1c(=O)n(C)c(=O)n2C  1.47
12. FC(F)(F)c1cccc(NC(=S)NC2CCCC2)c1  1.26
13. COc1ccc(NC2=NC(=S)N(c3cccc(C)c3)C23CCCCC3)cc1  1.22
14. COc1ccc2oc(C(=O)C3CC3)c(N)c2c1  1.19
15. Cn1c(=O)oc2cc(S(=O)(=O)N3CCCC(C(=O)N4CC=C(c5ccccc5)CC4)C3)ccc21 (configuration not stated)  1.18
16. Cc1ccc(C(O)CN2C3=NCCCN3c3ccccc32)cc1 (configuration not stated)  1.16
17. CC1CC(=S)Nc2ccccc2S1 (configuration not stated)  1.11
18. CCOC(=O)C(C)Sc1nc(C2CC2)cc(C(F)(F)F)c1C#N (configuration not stated)  1.1
19. Cc1cccc(NC2=NC(=S)N(CC#N)C23CCCCC3)c1  1.02
20. CCC(C)(C(=O)NC1CCCCC1)N(C(=O)C1CCC(=O)N1)c1ccccc1 (configuration not stated)  0.963
21. COc1ccc(NC2=NC(=S)N(c3ccc(C)cc3)C23CCCCC3)cc1  0.796
22. OC(CN1C2=NCCCN2c2ccccc21)c1ccc(Cl)cc1 (configuration not stated)  0.782
23. Brc1ccc(CN2C3=NCCCN3c3ccccc32)cc1  0.755
24. Cc1ccc(Cl)cc1NC1=NC(=S)N(C(C)C)C12CCCCC2  0.728
25. CCOC(=O)C(C)On1c(-c2cccc(Cl)c2)nc2ccc([N+](=O)[O-])cc21 (configuration not stated)  0.66
26. O=C(NC(C(=O)O)c1ccccc1)c1ccccc1 (configuration not stated)  0.488
27. O=C(Nc1ccc(N2CCOCC2)cc1)C1CCCN(S(=O)(=O)c2ccccc2)C1 (configuration not stated)  0.446
28. Clc1ccc(CN2C3=NCCCN3c3ccccc32)cc1  0.436
29. CCCN1C2=NCCCN2c2ccccc21  0.397
30. CCCCCN1C2=NCCN2c2ccccc21  0.394
31. COc1ccc(N(C)S(=O)(=O)c2cccc(C(=O)OCC(=O)Nc3sc4c(c3C#N)CCCCC4)c2)cc1  0.379
32. O=C(CN1C2=NCCCN2c2ccccc21)c1ccc(Cl)cc1Cl  0.287
33. COC(=O)CCC(=O)Nc1ccc(C)cc1OC(=O)CCC(=O)OC  0.273
34. O=C(CCC(=O)c1ccc(F)cc1)Nc1ccccc1Cl  0.266
35. CC(C)COP(=O)(OCC(C)C)C(O)c1ccc(F)cc1 (configuration not stated)  0.263
36. OC(CN1C2=NCCN2c2ccccc21)c1ccc(Br)cc1 (configuration not stated)  0.254
37. Cc1cccc(NC(=O)c2sc(Cl)nc2C)c1C  0.181
38. CC1=NN(C(=O)Cc2ccc(C)cc2)C(O)(c2cccnc2)C1 (configuration not stated)  0.145
39. O=C1CC(c2ccc(S(=O)(=O)NCCOc3ccccc3)cc2)CN1 (configuration not stated)  0.129
40. C=CCn1c(Oc2cc(C)ccc2C)nc2c1c(=O)n(C)c(=O)n2C  0.128
41. Cc1ccc(Nc2nc(N)nc(CC#N)n2)cc1  0.115
42. COc1ccc(C2(CNC(C)=O)CCOCC2)cc1OC  0.1
43. COc1ccccc1CNS(=O)(=O)c1c(C)[nH]c(=O)[nH]c1=O  0.0871
44. NNC(=O)c1cnn(Cc2ccccc2)c1N  0.0742
45. Cc1ccc(C)c(C(=O)CN2C3=NCCCN3c3ccccc32)c1  0.0716
46. Cc1ccccc1C(=O)NNC(=O)c1ccc(F)cc1  0.0481
47. Cc1ccccc1OCC(=O)NC1=NCCS1  0.0476
48. CCOC(=O)c1ccccc1NC(=O)c1cccc(F)c1  0.0409
49. CC(=O)Nc1cccc(C(=O)/C=C/c2ccc(/C=C/C(=O)c3cccc(NC(C)=O)c3)cc2)c1  0.033
50. CCCCCCCCCOC(=O)C[n+]1csc(CCO)c1C  0.0302
51. COCCNC(=O)C(c1cccs1)N(C(=O)Cn1nnc2ccccc21)c1ccc(OC)cc1 (configuration not stated)  0.0248
52. Cc1ccc(C(=O)c2ccccc2C(=O)O)c(O)c1  0.0184
53. CCN1C2=NCCCN2c2ccccc21  0.0152
54. OC1(c2ccc(OC(F)F)cc2)CSC(=Nc2cccnc2)N1C1CC1 (configuration not stated)  -0.02
55. COC(=O)/C(=C/c1cccnc1)NC(=O)c1ccccc1  -0.0328
56. COC(=O)C1=CN(C(C)C)C=C(C(=O)OC)C1c1cc2c(cc1Br)OCO2  -0.0368
57. O=S(=O)(c1ccccc1)c1nc(-c2ccccc2)oc1N1CCCCC1  -0.0433
58. CCOC(=O)c1cc(C#N)c(Oc2ccc(F)cc2)nc1-c1ccccc1  -0.0477
59. CCCSc1nnc(-c2cnn(-c3ccccc3)c2-n2cccc2)n1C  -0.0552
60. COc1ccccc1C(=O)NNC(=O)c1cccc(F)c1  -0.0578
61. C=C(C)C(C)(C#CCN1CCCC1)OC(C)=O (configuration not stated)  -0.061
62. CNc1nc(CCN2C(=O)c3ccccc3C2=O)cs1  -0.0681
63. COc1cc(/C=N/NC(=O)c2cc3ccccc3cc2O)ccc1OCCN1CCCCC1  -0.0725
64. Cc1cc(C(F)(F)F)nn1Cc1n[nH]c(=S)n1-c1cccc(Cl)c1  -0.0907
65. Cc1cc(C(=O)COC(=O)Cc2n[nH]c(=O)c3ccccc23)c(C)n1-c1ccc2c(c1)OCCO2  -0.104
66. CN(C#N)c1nc(Cl)nc(Nc2cccc(Cl)c2)n1  -0.113
67. CCOC(=O)c1c(NC(=O)CSc2nc3ccccc3s2)sc(C(C)=O)c1C  -0.129
68. Cc1cc2c(cc1C)NC(=O)CC(C(F)(F)C(F)(F)C(F)(F)F)=N2  -0.139
69. COc1ccc(OC)c(Nc2ncnc3c2cnn3-c2ccccc2)c1  -0.143
70. CC(C)OC(=O)/C(=C\C=C\c1ccccc1)NC(=O)c1ccccc1  -0.143
71. Cc1nn(-c2ccccc2)c(Cl)c1/C=N/NC(=O)C1COc2ccccc2O1 (configuration not stated)  -0.169
72. COC(=O)c1ccc(COC(=O)c2ccc(SC)cc2OC)cc1  -0.178
73. Cc1ccc(S(=O)(=O)N2CCN(c3ccc4nnc(-c5ccccc5)n4n3)CC2)cc1  -0.183
74. O=C1C(Cl)=C(NCCCO)C(=O)c2ccccc21  -0.185
75. Cc1cccc(NC2=NC(=S)N(c3ccc(C(=O)O)cc3)C23CCCCC3)c1  -0.194
76. CS(=O)(=O)c1ccc(Cl)c(NC(=O)c2cccc(Br)c2)c1  -0.236
77. CC(=O)Nc1c(OC(C)=O)ccc2c(C)cc(=O)oc12  -0.24
78. O=C1CC(C(F)(F)C(F)(F)C(F)(F)C(F)(F)F)=Nc2ccccc2N1  -0.248
79. O=C(Nc1ccccc1C(=O)O)c1cccc(F)c1  -0.262
80. CCC(=O)OCCn1c(Br)nc2c1c(=O)[nH]c(=O)n2C  -0.265
81. COc1ccc(OC)c(C(=O)CSc2nccc(-c3ccc(Br)cc3)n2)c1  -0.268
82. O=C(Nc1ccccc1N1CCOCC1)C1CCN(S(=O)(=O)c2cccc(C(F)(F)F)c2)CC1  -0.294
83. O=C(CCN1C(=O)c2ccccc2C1=O)Nc1sc2c(c1C(=O)NCC1CCCO1)CCC2 (configuration not stated)  -0.294
84. CC1CCC(=C(C#N)C(=O)Nc2cccc(Cl)c2)CC1 (configuration not stated)  -0.314
85. C/C(=N\NC(=O)c1ccncc1)C12CC3CC(CC(C3)C1)C2  -0.319
86. COC(=O)C(C)C1Sc2ccccc2NC1=O (configuration not stated)  -0.34
87. Fc1ccc(CN2C3=NCCCN3c3ccccc32)cc1  -0.37
88. CN(C)C(=O)c1snnc1-c1ccccc1  -0.386
89. Cc1cccc(N(CC(=O)Nc2ccccc2F)S(C)(=O)=O)c1  -0.443
90. COc1ccc(N=C/C=C2\C=C(c3ccccc3)OC(C)(C)O2)cc1  -0.461
91. Cc1cc2cc3c(cc2nc1SCc1ccc(C(=O)O)cc1)OCCO3  -0.554
92. C=CCc1c(C)nc(SC)nc1Nc1ccccc1  -0.563
93. COc1ccc(N(CC(=O)NCc2ccc3c(c2)OCO3)S(=O)(=O)c2c(C)nn(C)c2C)cc1  -0.575
94. C/C(CCC12CC3CC(CC(C3)C1)C2)=N\NC(N)=S  -0.636
95. COc1cc(NC(=O)COC(=O)CNC(=O)c2ccc(Cl)cc2)c(C)cc1[N+](=O)[O-]  -0.644
96. COc1cc(NC(=O)c2ccc(C)cc2)c(OC)cc1NC(=O)CN1CCOCC1  -0.672
97. COc1cc(NC(=O)c2ccccc2)c(OC)cc1NC(=O)CN1CCCCC1  -0.781
98. O=C(CSC1=Nc2ccccc2C2=NC(c3ccccc3)C(=O)N12)NC1CCCCC1 (configuration not stated)  -0.816
99. O=C(CSC1=Nc2ccccc2C2=NC(CC(=O)NCc3ccco3)C(=O)N12)NCC1CCCO1 (configuration not stated)  -0.919
100. CCCCN1C2=NCCCN2c2ccccc21  -0.957
101. CC(C(=O)Nc1sc2c(c1C(=O)NCC1CCCO1)CCC2)N1C(=O)c2ccccc2C1=O (configuration not stated)  -1
102. COc1cccc(C2C(C#N)=C(N)Oc3c2oc(CO)cc3=O)c1 (configuration not stated)  -1.28
103. O=C1CN=C(Nc2cccc(C(F)(F)F)c2)N1C1CCCC1  -2.95

COc1ccc(NC2=NC(=S)N(c3ccccc3C)C23CCCCC3)cc1 was tested, and the z-score was 15.4 (active).
For Cc1ccc(NC2=NC(=S)N(CC#N)C23CCCCC3)cc1, the z-score was 3.98 (active).
For CC1(C)CC(=S)Nc2ccccc2S1, the z-score was 7.97 (active).
For CC(C)OC(=O)/C(=C/c1cccnc1)NC(=O)c1ccccc1, the z-score was 3.22 (active).
In the case of O=C(CN1C(=O)c2ccccc2C1=O)Nc1sc2c(c1C(=O)NCC1CCCO1)CCC2 (configuration not stated), the z-score is reported as 4.33 (active).
With O=C(CC(=O)c1ccccc1O)c1ccc(F)cc1 the z-score was 7.61 (active).
For Cc1ccc(C(=O)CC(=O)c2cccc(F)c2)c(O)c1, the z-score was 8.38 (active).
With O=C(CC(=O)c1ccccc1O)c1cccc(F)c1 the z-score was 3.63 (active).
In the case of O=C1CC(C(F)(F)C(F)(F)C(F)(F)F)=Nc2ccccc2N1, the z-score is reported as 3.4 (active).
With CC(C)(C)c1ccc(CN2C3=NCCCN3c3ccccc32)cc1 the z-score was 4.19 (active).
For OC(CN1C2=NCCCN2c2ccccc21)c1ccc(Br)cc1 (configuration not stated), the z-score was 3.3 (active).
For CCCCCCN1C2=NCCN2c2ccccc21, the z-score was 7.63 (active).
With Cc1ccc(CN2C3=NCCCN3c3ccccc32)cc1 the z-score was 3.51 (active).
With Cc1ccccc1CN1C2=NCCCN2c2ccccc21 the z-score was 3.26 (active).

Source: PubChem BioAssay AID488969 (Vanderbilt High Throughput Screening Facility, 2010)
